# Measured values from PubChem BioAssay (Tox21).
# “And” between values parts separate entries of the source, which are not always exact repeats. Equal entries are not always repeated. The source made the active and inactive calls. Where a call stands in place of a potency, no number is given. The call rests on the fitted dose curve; in most records, active means well fitted activation curve with a large enough effect in the repeat runs; inconclusive means weak or mixed curves; inactive means flat fitted curve, though single readings scatter.
# Assay: Caspase-3/7 induction in CHO-K1 cells by small molecules, qHTS assay (AID 1346980); further: nearly all actives have a fitted effect of over 15% in size
# Details: CHO-K1 caspase-3/7 induction, Caspase-Glo luminescence, 17 h; series mostly up to 92.4 µM
# In short: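 Luminescent Caspase-Glo 3/7 read (30min, room temperature) quantified apoptosis induction. Cells were wild-type CHO-K1, treated with compound for 17hr at 37 C and 5% CO2.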
# Potency means the concentration at half of the fitted maximal effect.
row,Structure (SMILES),Potency
1,CN1CCN(CCC(=O)N2c3ccccc3Sc3ccc(C(F)(F)F)cc32)CC1,inactive
2,CCCCCCCCCCCC[N+](C)(C)CCCCCCCCCCCC,inactive
3,CN1CCC(Nc2ncc3ncnc(Nc4ccc(F)c(Cl)c4)c3n2)CC1,inactive
4,CC(C)(C)C(=O)OCOC(=O)C1N2C(=O)CC2S(=O)(=O)C1(C)C (stereo not drawn),inactive
5,CNCc1cc(F)ccc1Oc1ccc(Cl)c(Cl)c1,inactive
6,CCCCCOC(=O)CCCC,inactive
7,COc1cc(-c2nc(NC(=O)c3cc4cc(C)cc(C)c4n3CC(=O)O)sc2CCC2CCCCC2)c(OC)cc1Cl,56 µM (active)
8,O=S1(=O)CC(Cl)(Cl)C(Cl)(Cl)C1,0.486 µM (active)
9,O=C1c2ccccc2Cc2ccccc21,inactive
10,O=C(c1ccc(F)cc1)C1CCN(CCn2c(=O)[nH]c3ccccc3c2=O)CC1,inactive
11,Oc1ccc(C2(c3ccc(O)cc3)CC3CC2C2CCCC32)cc1 (stereo not drawn),inactive
12,C[C@H](CCC(=O)O)[C@H]1CC[C@H]2[C@@H]3CC[C@@H]4C[C@H](O)CC[C@]4(C)[C@H]3CC[C@]12C,48.4 µM (active) and 61.1 µM (active)
13,NNc1nc(-c2ccc([N+](=O)[O-])cc2)cs1,inactive
14,O=C(Oc1cccc2cccnc12)c1ccccc1,inactive
15,CCC(N)(CO)CO,inactive
16,O=c1[nH]sc2ccccc12,inactive
17,COC(=O)c1cc(Cl)ccc1OC,inactive
18,O=[N+]([O-])c1ccccc1Nc1ccccc1,inactive
19,NC(=O)N1C(=O)C(C(=O)c2cc(Cl)cs2)c2cc(F)c(Cl)cc21 (stereo not drawn),inactive
20,CCCN(CCC)c1c([N+](=O)[O-])cc(C(F)(F)F)c(N)c1[N+](=O)[O-],54.3 µM (active)
21,N#CC1(c2ccc(F)cc2)CCC(=O)CC1,inactive
22,Nc1ccc(N)c2ccccc12,inactive
23,O=C(O)c1cc(O)c2c(c1)C(=O)c1cccc(O)c1C2=O,inactive
24,Nc1ccc2cc(S(=O)(=O)O)cc(O)c2c1N=Nc1ccccc1C(F)(F)F,inactive
25,CC(=O)OCC(C)OC(C)=O (stereo not drawn),inactive
26,CC(C)CCCCCCCCCCCCCCC(=O)O,inactive
27,Cc1cc2c(cc1C(F)(F)F)N(C(=O)Nc1ccc(Oc3cccnc3C)nc1)CC2,inactive
28,Cc1nc(-c2ccc3c(c2)CCN(CCC2CCC(NC(=O)/C=C/c4ccc(F)cc4)CC2)CC3)no1 (stereo not drawn),inactive
